Results on 16 compounds are retold here after publication PMC11062922 (Nature Chemical Biology, 2023).

Read-outs that look alike come from different tables or passages of the source.

Common to all, as to set-up: species or system human, MV4-11 + K-562 + COLO205 + SK-N-BE2 + OVCAR-8
The test system of test [1] is CDK7. The following applies: read-out: apparent Kd; compound concentrations:100 nM and 1000 nM (sheet 'Samples'); n = 1.
The subject of test [2] is CDKL5. The following applies: read-out: apparent Kd, n = 1.
In test [3] the test system is ERCC2. Particulars: read-out: apparent Kd; compound concentrations:100 nM and 1000 nM (sheet 'Samples'); n = 1.
Test [4] has as its system FER. The following applies: read-out: apparent Kd; compound concentrations:100 nM and 1000 nM (sheet 'Samples'); n = 1.
For test [5], the system named is FLT3. Particulars: read-out: apparent Kd, n = 1.
Test [6] relates to LATS1. The following applies: read-out: apparent Kd, n = 1.
Test [7] relates to MARK4. Particulars: read-out: apparent Kd, n = 1.
Test [8] has as its system MYLK3. Particulars: read-out: apparent Kd, n = 1.
The test system of test [9] is PIP4K2C. The following applies: read-out: apparent Kd, n = 1.
For test [10], the system named is PLK4. The following applies: read-out: apparent Kd, n = 1.
For test [11], the system named is PRKAA1. The following applies: read-out: apparent Kd, n = 1.
In test [12] the test system is PRKCD. Particulars: read-out: apparent Kd, n = 1.
Test [13] deals with PRKCQ. Particulars: read-out: apparent Kd, n = 1.
Test [14] concerns PRKD2. The following applies: read-out: apparent Kd, n = 1.
Test [15] relates to PTK2B. Particulars: read-out: apparent Kd, n = 1.
The subject of test [16] is PTK2. The following applies: read-out: apparent Kd, n = 1.
Test [17] relates to RPS6KA6. The following applies: read-out: apparent Kd, n = 1.
Test [18] has as its system STK10. The following applies: read-out: apparent Kd, n = 1.
Test [19] concerns PRKD3. Particulars: read-out: apparent Kd, n = 1.
Test [20] deals with DYRK1A. Particulars: read-out: apparent Kd, compound concentrations: 100 nM and 1000 nM (sheet 'Samples'), n = 1.
Setting [21] is: compound concentrations:100 nM and 1000 nM (sheet 'Samples').

Regarding `O=C1NC(=O)C(N2CCc3ccccc32)=C1c1ccccc1Cl` [SB-373598], the potency estimated from few doses in test [1] is 93.7 nM; in test [2] (setting [21]), 1390 nM; in test [3], 114 nM; in test [4], 183 nM; in test [5] (setting [21]), 1500 nM; in [6] (setting [21]), 994 nM. In addition, the potency estimated from few doses in test [7] (setting [21]) was 884 nM; in test [8] (setting [21]), 974 nM; in [9] (setting [21]), 1020 nM; in test [10] (setting [21]) it was 273 nM; in test [11] (setting [21]), 273 nM; in test [12] (setting [21]), 2190 nM. Besides, the potency estimated from few doses in test [13] (setting [21]) was 1580 nM; in test [14] (setting [21]), 1920 nM; in test [15] (setting [21]), 129 nM; in test [16] (setting [21]) it was 173 nM; in test [17] (setting [21]), 125 nM; in [18] (setting [21]), 996 nM.
For `Cc1ccc(Nc2ccnc(Nc3ccc4c(c3)CS(=O)(=O)C4)n2)cc1O.Cl` [GW579362A], the potency estimated from few doses in [18] (compound concentrations: 100 nM and 1000 nM (sheet 'Samples'), CATDS: 3.2691719677524503E-2) is 950 nM.
With `CCn1c(-c2nonc2N)nc2c(C#CC(C)(C)O)nc(OCCN)cc21.CCn1c(-c2nonc2N)nc2c(C#CC(C)(C)O)nc(OCCN)cc21.Cl.Cl` [GSK902056A], the potency estimated from few doses was 70.2 nM in test [6] (setting [21]), 373 nM in test [12] (setting [21]) and 50.9 nM in test [13] (setting [21]).
Regarding `Cc1ccc2c(-c3ccncc3)c(-c3ccc(F)cc3)nn2c1.Cl` [GW461484A], the potency estimated from few doses in test [1] was 288 nM; in test [3], 214 nM; in test [4], 259 nM; in [9] (setting [21]) it was 1560 nM; in test [10] (setting [21]), 428 nM; in [11] (setting [21]) it was 773 nM. For the same compound, the potency estimated from few doses in test [19] (setting [21]) was 2110 nM; in test [15] (setting [21]), 354 nM; in [16] (setting [21]), 462 nM; in [17] (setting [21]), 248 nM.
On to `Cc1cccc(Nc2nc(N[C@H]3CCNC3)ncc2C(N)=O)c1.Cl` [GSK2197149A], for which the potency estimated from few doses was 1070 nM in [5] (setting [21]), 2040 nM in test [8] (setting [21]), 1170 nM in [14] (setting [21]) and 1890 nM in test [19] (setting [21]).
On to `Cc1cc(-c2ccnc(Nc3cccc(C#N)c3)n2)cc(C)c1O` [GSK1440913A], for which the potency estimated from few doses in test [9] (compound concentrations: 100 nM and 1000 nM (sheet 'Samples'), CATDS: 0.18719100340522599) was 168 nM.
Regarding `Cl.Cl.NC(CNC(=O)c1cc(Br)c(-c2ccnc3[nH]ccc23)s1)c1ccccc1.NC(CNC(=O)c1cc(Br)c(-c2ccnc3[nH]ccc23)s1)c1ccccc1` (stereo not shown) [GSK1322949A], the potency estimated from few doses in test [2] (compound concentrations: 100 nM and 1000 nM (sheet 'Samples'), CATDS: 2.6362691965297801E-2) is 1670 nM; in [20] (CATDS: 2.3831773073254899E-2), 2230 nM; in test [16] (compound concentrations: 100 nM and 1000 nM (sheet 'Samples'), CATDS: 3.2827232082793402E-2), 993 nM.
As for `COc1cc(Nc2nccc(-c3cnn4ncccc34)n2)cc(OC)c1` [GW801372X], the potency estimated from few doses in test [2] (compound concentrations: 100 nM and 1000 nM (sheet 'Samples'), CATDS: 4.3388944669180397E-2) is 141 nM; in [20] (CATDS: 3.9916528669642001E-2), 170 nM; in test [5] (compound concentrations: 100 nM and 1000 nM (sheet 'Samples'), CATDS: 0.110722345436643), 22.4 nM; in test [9] (compound concentrations: 100 nM and 1000 nM (sheet 'Samples'), CATDS: 2.38914066508359E-2), 648 nM; in test [16] (compound concentrations: 100 nM and 1000 nM (sheet 'Samples'), CATDS: 2.4454982719063802E-2), 604 nM.
Turning to `CNCc1ccc(-c2cc(-c3nc(-c4ccc(S(=O)(=O)C(C)C)cc4)cnc3N)on2)cc1` [VE-822], the potency estimated from few doses in [9] (setting [21]) is 186 nM.
As for `COc1cc(Nc2nccc(N3CCC(NC(=O)c4cccc(NC(C)=O)c4)C3)n2)cc(OC)c1OC` (stereo not shown) [GSK1379754A], in test [9] (compound concentrations: 100 nM and 1000 nM (sheet 'Samples'), CATDS: 7.8975813686716995E-2), the potency estimated from few doses was 2090 nM.
Consider `O=C1N=C(NCc2cccs2)O/C1=C\c1ccc2ncccc2c1` [RO4624208-000], for which the potency estimated from few doses in test [20] (CATDS: 0.15601694862230001) is 53.8 nM.
Regarding `c1ccc(-c2n[nH]cc2Nc2ccnc3ccccc23)nc1` [GW694077X], the potency estimated from few doses in [20] (CATDS: 7.5630271191524906E-2) was 80.3 nM; in test [14] (compound concentrations: 100 nM and 1000 nM (sheet 'Samples'), CATDS: 7.8874466930765497E-2), 74 nM; in test [19] (compound concentrations: 100 nM and 1000 nM (sheet 'Samples'), CATDS: 6.6484920518239093E-2), 104 nM.
Take `CS(=O)(=O)Nc1ccc(-c2ccnc3[nH]ccc23)cc1` [GSK993273A]: the potency estimated from few doses in test [9] (setting [21]) was 482 nM.
For the compound `CNc1cc(-c2ccc3c(N)n[nH]c3c2)nc(N)n1` [GSK2224810A], the results for the potency estimated from few doses in test [8] (setting [21]) and in test [17] (setting [21]) were 457 nM and 899 nM, respectively.
In the case of `CN(C)CCNC(=O)Nc1ccc(N(C)c2ccnc(Nc3ccc(CS(C)(=O)=O)cc3)n2)cc1.Cl` [GW830900A], the results for the potency estimated from few doses in test [5] (setting [21]) and in test [9] (setting [21]) were 39.9 nM and 1840 nM, respectively.
For `O=C(O)C(F)(F)F.O=c1[nH]ccc2nc(N[C@@H]3CCNC3)nc(Nc3ccc4c(c3)S(=O)(=O)CC4)c12` [GSK2181306A], the potency estimated from few doses was 1430 nM in test [5] (compound concentrations: 100 nM and 1000 nM (sheet 'Samples'), CATDS: 8.5928839760778392E-3); 1060 nM in test [6] (compound concentrations: 100 nM and 1000 nM (sheet 'Samples'), CATDS: 9.3348582894500695E-3); 364 nM in test [7] (compound concentrations: 100 nM and 1000 nM (sheet 'Samples'), CATDS: 1.39607166136132E-2); 378 nM in test [8] (compound concentrations: 100 nM and 1000 nM (sheet 'Samples'), CATDS: 1.37346756795961E-2); 780 nM in test [10] (compound concentrations: 100 nM and 1000 nM (sheet 'Samples'), CATDS: 1.0301359054319901E-2); 806 nM in test [11] (compound concentrations: 100 nM and 1000 nM (sheet 'Samples'), CATDS: 1.0186150726121701E-2). In addition, the potency estimated from few doses was 393 nM in test [12] (compound concentrations: 100 nM and 1000 nM (sheet 'Samples'), CATDS: 1.35004304297044E-2); 109 nM in [13] (compound concentrations: 100 nM and 1000 nM (sheet 'Samples'), CATDS: 2.6170878676828799E-2); 361 nM in test [14] (compound concentrations: 100 nM and 1000 nM (sheet 'Samples'), CATDS: 1.40189699777229E-2); 416 nM in test [19] (compound concentrations: 100 nM and 1000 nM (sheet 'Samples'), CATDS: 1.3161717541215199E-2); 7.85 nM in test [15] (compound concentrations: 100 nM and 1000 nM (sheet 'Samples'), CATDS: 0.14676588130533899); 453 nM in test [16] (compound concentrations: 100 nM and 1000 nM (sheet 'Samples'), CATDS: 1.26908044815701E-2). The potency estimated from few doses is 478 nM in test [17] (compound concentrations: 100 nM and 1000 nM (sheet 'Samples'), CATDS: 1.2402205913088901E-2); 349 nM in [18] (compound concentrations: 100 nM and 1000 nM (sheet 'Samples'), CATDS: 1.4244346039845699E-2).
